PubChem BioAssay AID686979 (National Center for Advancing Translational Sciences (NCATS), 2013)
Hit rate of the full screen: of about 420,000 compounds, about 50,000 (12%) were called active. Inconclusive results (about 26%) are left out. Calls follow the shape of the dose curve; as a rule, active = well fitted inhibition curve with a large enough effect; inconclusive = small, poorly fitted or top-dose-only effect; inactive = flat fitted curve, though single readings scatter. The entries come from a sample that favours actives as a whole.

Assay: qHTS for Inhibitors of human tyrosyl-DNA phosphodiesterase 1 (TDP1): qHTS in cells in presence of CPT; also: nearly all actives have a fitted effect of over 55% in size
Conditions: chicken DT40 Tdp1-/-;hTDP1 cells + 20 nM CPT, ATP luminescence, 48 h; series mostly up to 46.2 µM; activity change, negative = growth inhibition: at the top concentration
Method in brief: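 Cell growth measured by CellTiter-Glo luminescence after a minimum 48 h, 37 C compound exposure with 20 nM CPT in Tdp1-knockout DT40 cells stably expressing hTDP1, seeded 400/well; qHTS titration format.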
% is scaled to controls: 0 for no effect and ±100 for the full control effect; potency is read from the fitted curve at half-maximal effect.

Compound | activity change, negative = growth inhibition | Potency
CN(C)CCCOc1ccc(-c2ccc3nccn3c2)cn1 | 11.3% (inactive) | –
O=C(O)c1cnn2c(C(F)(F)F)cc(-c3ccccc3)nc12 | -7.77% (inactive) | –
Fc1cccc(-n2ncc3c2ncn2nc(-c4ccccc4Cl)nc32)c1 | 21.7% (inactive) | –
O=C(COc1ccccc1)Nc1ccc(C(=O)N2CCCC2)cc1 | 1.05% (inactive) | –
CC1(C(=O)NCc2ccccc2)CN(S(C)(=O)=O)CC(=O)N1CC(F)(F)F (stereo not drawn) | -1.16% (inactive) | –
O=C(NNC(=S)NC(=O)c1cn(-c2ccccc2)nc1-c1ccccc1)c1ccncc1 | – | 14.6 µM (active)
Cc1nc(C)c(-c2nnc(-c3cccc(S(=O)(=O)N(C)C)c3)o2)cc1C(=O)NN | 1.5% (inactive) | –
O=C(NCc1cccs1)c1ccc(CS(=O)Cc2ccccc2Cl)o1 (stereo not drawn) | -4.56% (inactive) | –
C[C@H]1Cn2cnc(C(=O)N[C@H](C)c3ccccc3)c2C(=O)N1 | -2.86% (inactive) | –
C=CCn1c(C)cc(C2=NNC(=NCC)SC2)c1C | – | 16.4 µM (active)
CCOC(=O)N1CCN(C(=O)c2cn(C)c3ccc(S(=O)(=O)N(CC)CC)cc3c2=O)CC1 | -4.93% (inactive) | –
COc1ccc2c(c1)CCCO[C@]21O[C@H](CCO)C[C@H](O)[C@H]1O | -1.84% (inactive) | –
CCOC(=O)c1sc(N)c(C#N)c1COC(=O)C1=COCCO1 | 0.608% (inactive) | –
COC(=O)c1ccccc1NC(=S)NC(=O)c1ccccc1F | -10.3% (inactive) | –
COc1ccccc1C(c1nnnn1C(C)(C)C)N1CCN(Cc2ccccc2)CC1 (stereo not drawn) | -25.9% (inactive) | –
Fc1ccc(-c2csc(-c3ccc(C4SCCS4)cc3)n2)cc1F | -15.4% (inactive) | –
COc1ccc(C(=O)COC(=O)c2c(C)noc2C)cc1Cl | -17.5% (inactive) | –
COc1ccc(C(=O)Oc2ccc(-c3nnco3)cc2)cc1S(=O)(=O)N1CCOCC1 | -12.2% (inactive) | –
CCOCCCNC(=O)C1(O)c2cc(Br)ccc2NC(=O)N1c1ccc(C)c(C)c1 (stereo not drawn) | 9.66% (inactive) | –
C=CC(C1=CC(=O)C=CC1=O)c1ccc(O)cc1 (stereo not drawn) | – | 1.64 µM (active)
NS(=O)(=O)c1ccc(Nc2nc(-c3ccccc3)cs2)cc1 | -14.1% (inactive) | –
C/C(=N\NC(=O)OC(C)(C)C)c1ccc[nH]1 | -10.6% (inactive) | –
Cc1ccc(CCC(=O)Nc2ncc(Cc3cc(Cl)ccc3Cl)s2)o1 | – | 0.731 µM (active)
COc1ccc(/C=C/CN2CCN(Cc3ccc(C)cc3)C(CCO)C2)cc1 (stereo not drawn) | 14.8% (inactive) | –
COc1ccccc1CN1CCNC(=O)C1CC(=O)N(C)CC1CCOCC1 (stereo not drawn) | -8.06% (inactive) | –
Cc1ccc(NC(=O)CC2S/C(=N/N=C3\CCCc4ccccc43)NC2=O)cc1 (stereo not drawn) | -0.71% (inactive) | –

Compound | activity change, negative = growth inhibition | Potency
CCN(CC)S(=O)(=O)c1ccc(-c2cn3ccc(C)cc3n2)cc1 | -7.04% (inactive) | –
COc1ccccc1C(=O)NC(CCSC)C(=O)NNC(=O)c1ccccc1C (stereo not drawn) | 7.15% (inactive) | –
COc1ccc(CNC(=O)CN(C(=O)c2csnn2)c2cnc3ccccc3c2)cc1 | -24% (inactive) | –
Cc1cc(C)cc(OCC(=O)Nc2ccc(S(=O)(=O)Nc3ccccn3)cc2)c1 | -11.1% (inactive) | –
CCOc1ccc(CC(=O)NC2CCN(Cc3ccccc3)CC2)cc1 | -11.6% (inactive) | –
O=C(CN1CCC(NC(=O)C2CC2)CC1)Nc1ccccc1[N+](=O)[O-] | -6.93% (inactive) | –
Cc1cc(C)cc(OCC(=O)NC(C)c2ccccc2)c1 (stereo not drawn) | -1.12% (inactive) | –
O=C(NCCC1=CCCCC1)C1CCN(Cc2cnn(-c3ccccc3)c2-n2cccc2)CC1 | – | 23.1 µM (active)
O=C(c1ccc(S(=O)(=O)N2CCOCC2)cc1)N1CCN(c2ccccc2)CC1 | -0.43% (inactive) | –
COc1ccc(CCNS(=O)(=O)c2ccc(Cl)s2)cc1OC | -20.2% (inactive) | –
COc1ccc(OCCn2ccnc2C)cc1 | 4.61% (inactive) | –
CC1(C)Cc2ccccc2-c2nnc(-c3cccc(O)c3)n21 | -0.381% (inactive) | –
CCOC(=O)c1c(-c2ccccc2)oc2cc(Br)c(O)cc12 | -23% (inactive) | –
O=C(CNC(=O)c1ccccc1Br)NNC(=O)c1cccs1 | -1.12% (inactive) | –
O=c1cnnc(Nc2ccccc2)[nH]1 | -1.22% (inactive) | –
O=C(c1ccc[nH]c1=S)N1CCN(S(=O)(=O)c2ccc(Br)cc2Cl)CC1 | -0.528% (inactive) | –
Cn1c(=O)cc(OCC(=O)N2CCN(c3ccccc3F)CC2)c2ccccc21 | -0.224% (inactive) | –
C=CCn1c(CNC(=O)c2ccco2)nnc1SCC(=O)c1ccc(OC)cc1 | -26.5% (inactive) | –
CCOC(=O)N1CCC(N(CCOC)C(=O)Nc2ccc(C)c(C)c2)CC1 | -22.5% (inactive) | –
Clc1cccc(N=C2NN=C(c3ccc4c(c3)OCCO4)CS2)c1 | – | 20.6 µM (active)
O=C(O)c1ccccc1-c1ccccc1C(=O)NCc1cccnc1 | 10.1% (inactive) | –
Cn1c(=O)[nH]c2c(c(C(=O)O)nn2C)c1=O | 25.9% (inactive) | –
COC(=O)C1=C(C)Nc2ncnn2C1c1cccnc1 (stereo not drawn) | -0.87% (inactive) | –
N#Cc1c(N)sc2c1CCN(C(=O)OCc1ccccc1)C2 | -15.3% (inactive) | –
CCN1/C(=C/c2ccc3ccc(C)cc3[n+]2CC)Sc2ccccc21 | – | 2.06 µM (active)
Cc1ccc2[nH]c(=O)c(CN(CCCN(C)C)C(=O)Nc3cccc(Cl)c3)cc2c1 | – | 20.6 µM (active)

Compound | activity change, negative = growth inhibition | Potency
CC(C)OC(=O)CC(=O)CC(O)c1cccc([N+](=O)[O-])c1 (stereo not drawn) | -7.73% (inactive) | –
O=C(NNC(=O)c1ccc(Cl)nc1)c1ccc(Br)cc1 | 10.8% (inactive) | –
COc1ccc(CSc2nnnn2-c2ccc(O)cc2)cc1F | -50.4% (inactive) | –
CCNS(=O)(=O)c1cc(-c2nnc(Nc3cccc(C(F)(F)F)c3)c3ccccc23)ccc1C | – | 5.8 µM (active)
CC1(C(=O)NS(=O)(=O)c2ccccc2Cl)CCN1C(=O)c1cccc(F)c1 (stereo not drawn) | -8.37% (inactive) | –
CN(C(=O)c1cccc(OC2CCN(S(=O)(=O)N(C)C)CC2)c1)C1CCOC1 (stereo not drawn) | 0.425% (inactive) | –
Nc1ccc2c(c1)C(=Cc1cccnc1)c1ccccc1-2 | -6.16% (inactive) | –
Cc1cc2oc(=O)cc(CN(C)Cc3ccccc3)c2cc1Cl | -8.96% (inactive) | –
CC(=O)c1c(C)[nH]c(C(=O)CN2C(=O)NC(C)(C)C2=O)c1C | -14.5% (inactive) | –
CCN(C(=O)Cc1c(C(=O)O)n(CC)c2ccccc12)c1ccccc1C | 9.41% (inactive) | –
Cc1ccc(Sc2ccncc2S(N)(=O)=O)cc1 | 3.01% (inactive) | –
COc1ccc2c(CC(=O)N3CCc4cc(OC)c(OC)cc4C3)coc2c1 | -2.85% (inactive) | –
CN(c1ccc(OCC(=O)O)cc1)S(=O)(=O)c1ccc2ccccc2c1 | -4.79% (inactive) | –
CCc1nc2c(OCc3ccc(C(=O)OC)cc3)cccn2c1N(C)C(=O)C(C)C | – | 20.6 µM (active)
O=C(COC(=O)/C=C/c1cn(-c2ccccc2)nc1-c1cccnc1)Nc1ccc(Cl)cc1Cl | – | 9.2 µM (active)
O=C(c1ccco1)N1CCN(C(=O)C2CC(c3ccc(F)cc3)=NO2)CC1 (stereo not drawn) | -27.3% (inactive) | –
CCOC(=O)c1c(-c2ccc(C)cc2)csc1/N=C(\C)C1=C(O)c2ccccc2C1=O | – | 23.1 µM (active)
O=C(O)C1=NN(c2c(F)c(F)cc(F)c2F)C(=O)CC1 | 5.08% (inactive) | –
CSc1ccccc1C(=O)NCc1ccccc1 | 1% (inactive) | –
COc1cc(/C=C2\SC(=S)N(Nc3ncc(C(F)(F)F)cc3Cl)C2=O)cc(OC)c1OC | -17.6% (inactive) | –
C[C@H](CO)N1C[C@H](C)[C@@H](CN(C)C(=O)C2CCCCC2)OCc2cnnn2CCCC1=O | -22.6% (inactive) | –
Cc1ccc(NC(=O)NC(=O)c2ccccc2)cc1F | -13.6% (inactive) | –
CCCOc1ccc(F)cc1-c1cc(C(=O)Nc2ccc(F)c(Cl)c2)[nH]n1 | – | 14.6 µM (active)
Fc1ccc(NC(=S)N2CCc3[nH]c4ccccc4c3C2)cc1 | -0.771% (inactive) | –
CCn1c(SCC(=O)c2ccc(Cl)s2)nnc1-c1cccs1 | -29.9% (inactive) | –
Nc1ncnc2c1ncn2[C@@H]1O[C@H](C(=O)N2CCCN(Cc3ccccc3F)CC2)[C@@H](O)[C@H]1O | -1.31% (inactive) | –

Compound | activity change, negative = growth inhibition | Potency
COc1ccc(Nc2nc(Cl)nc(NCc3ccco3)n2)cc1 | -16.7% (inactive) | –
COCC(C)n1c(SCC(=O)NC2CCCCC2C)nc2ccccc2c1=O (stereo not drawn) | -14.7% (inactive) | –
O=C(O)c1ccc(S(=O)(=O)c2ccccc2)s1 | 25.9% (inactive) | –
CCOc1ccc(N(CC)S(=O)(=O)N2CCCC(C(=O)NCc3ccc(SC)cc3)C2)cc1 (stereo not drawn) | – | 23.1 µM (active)
CN(C)CCCn1c(SCc2ccc(Cl)cc2)nnc1-c1ccncc1 | -9.91% (inactive) | –
COc1ccc(CNC(=O)CSc2n[nH]c(N)n2)cc1OC | -5.36% (inactive) | –
CCCCS(=O)(=O)c1oc(-c2cccs2)nc1S(=O)(=O)c1ccccc1 | – | 0.82 µM (active)
O=C(CCc1c[nH]c2ccccc12)NCCOc1ccccc1 | 0.982% (inactive) | –
COc1ccc(-c2nc3sc(CCNC(=O)C(C)(C)C)c(C)n3n2)cc1 | – | 29.1 µM (active)
CCOc1ccc(N/C=C/C(=O)c2ccccc2)cc1 | -25.2% (inactive) | –
Cc1ccc(C(=O)CSc2ccccc2C(=O)O)cc1 | -2.04% (inactive) | –
COc1ccc(CCNC(=O)C(=O)NCC2OCCN2S(=O)(=O)c2cccs2)cc1OC (stereo not drawn) | -2.17% (inactive) | –
COc1ccc(NC(=O)c2ccccc2CC[N+](=O)[O-])cc1 | 2.49% (inactive) | –
Nc1nc(SCc2cccc(Br)c2)n[nH]1 | -13.6% (inactive) | –
CC(Oc1ccc2ccccc2c1)C(=O)NNC(=S)NC(=O)c1ccco1 (stereo not drawn) | – | 23.1 µM (active)
CCOc1cc(/C=C2/N=C(c3ccc(C(C)(C)C)cc3)OC2=O)cc(Cl)c1OS(C)(=O)=O | – | 18.4 µM (active)
O=C1CSc2ccc(S(=O)(=O)NCc3ccccc3)cc2N1 | -22.4% (inactive) | –
CCn1cc(/C=C2/SC(=S)NC2=O)c(C)n1 | -18% (inactive) | –
COC(=O)C1=C[C@@H](C(=O)OC)[C@@H]2C3=C(C(=O)[C@]2(C)NC(=O)c2ccccc2)[C@H](C)n2c(=O)n(C)c(=O)n2[C@@H]3C1 | 0.582% (inactive) | –
O=C(NCc1csc(-c2cccs2)n1)C1CC1 | 5.77% (inactive) | –
CN(NC(=O)c1ccccc1)c1nc2ccccc2nc1C(F)(F)F | – | 8.2 µM (active)
O=C(Cc1cccs1)N/N=C/c1ccc(OCc2ccccc2)cc1 | 2.58% (inactive) | –
CCOC(=O)Cc1cccc(-c2cc(CCCCCCc3ccc(O[C@H]4O[C@H](COC(C)=O)[C@@H](OC(C)=O)[C@H](OC(C)=O)[C@@H]4OC(C)=O)c(-c4cccc(CC(=O)OCC)c4)c3)ccc2O[C@H]2O[C@H](COC(C)=O)[C@@H](OC(C)=O)[C@H](OC(C)=O)[C@@H]2OC(C)=O)c1 | -10.5% (inactive) | –
O=C1/C(=C/c2ccc(F)cc2)SC(=S)N1NS(=O)(=O)c1ccccc1 | -3.85% (inactive) | –
CCC(=O)Nc1nc2ccccc2n1Cc1ccccc1C | – | 14.6 µM (active)
